Screens as filed in PubChem BioAssay.
CYP2C9 inhib = blockers of cytochrome P450 2C9 activity – biochemical, luminescence, ADME assay, primary screen | inhibition, % at 5 µM | actives 20% (n = 96,000) | P11712 | CYP2C9 Supersomes, luciferin-H conversion;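 active = blocking of liver enzyme CYP2C9 beyond about 50% at 5 µM, limit read from the data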
Target sequence (P11712 whole entry, looked up): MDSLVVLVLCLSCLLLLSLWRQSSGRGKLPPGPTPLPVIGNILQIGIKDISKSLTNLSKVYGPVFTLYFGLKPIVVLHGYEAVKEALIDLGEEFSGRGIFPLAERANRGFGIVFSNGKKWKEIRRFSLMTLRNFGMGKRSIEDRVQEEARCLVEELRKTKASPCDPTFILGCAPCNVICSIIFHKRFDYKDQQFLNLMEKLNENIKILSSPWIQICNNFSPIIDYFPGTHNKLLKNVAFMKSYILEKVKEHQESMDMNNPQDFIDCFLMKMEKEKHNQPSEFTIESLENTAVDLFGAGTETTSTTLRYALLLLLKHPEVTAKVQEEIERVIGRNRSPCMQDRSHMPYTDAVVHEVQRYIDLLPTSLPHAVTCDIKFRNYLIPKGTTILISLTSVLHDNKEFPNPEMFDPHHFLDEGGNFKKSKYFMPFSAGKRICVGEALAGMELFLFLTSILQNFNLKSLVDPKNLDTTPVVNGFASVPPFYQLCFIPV
CYP2C19 inhib = blockers of cytochrome P450 2C19 activity – biochemical, luminescence, ADME assay, primary screen. actives 21% (n = 96,000). CYP2C19 Supersomes, luciferin-H EGE luminescence, 30 min. P33261. inhibition, % at 5 µM. AID 778, 2007;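 active = CYP2C19 inhibition above a set limit at 5 µM in the primary screen, cut at about 50% in these data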;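 also: plate controls were negative control wells for no effect and 2.5 mM tranylcypromine positive control for full effect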
CYP2C9 activ = human CYP2C9 activators, primary screen, biochemical, luminescence; Cytochrome P450 2C9 (Homo sapiens), P11712; recombinant CYP2C9, luciferin-H conversion; active compounds read high; factor 1 = untreated enzyme, 0 = blocked; activation factor at 5 µM; actives 1.4% (n = 96,000);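 active = activation factor of 2 or more for CYP2C9 at a 5 µM dose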;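 also: 0 = sulfaphenazole-blocked wells and 1 = vehicle-only wells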
CYP2C19 activ = human CYP2C19 activators, primary screen, biochemical, luminescence | Cytochrome P450 2C19 (Homo sapiens), P33261 | recombinant CYP2C19, luciferin-H EGE luminescence; active compounds read high; 0 = fully inhibited enzyme, 1 = untreated enzyme | activation factor at 5 µM | 96,000 tested, under 10 active;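 active = activation factor of at least 2 at 5 µM in the primary screen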;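 also: 0 = wells with 2.5 mM tranylcypromine and 1 = vehicle-only wells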
Cav3 T inh = Cav3.2 calcium influx blockers – cell-based, Fluo-4 calcium fluorescence, FDSS, MLSMR library, primary screen; Cav3.2-expressing cells; active compounds read low; AID 449739, 2010; B-score at 10 µM; actives 4% (n = 100,000);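 active = single-dose well whose peak fluorescence ratio is a statistical outlier from its plate by either plate-standardised score or position-corrected B-score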
Starred values were filed as active, the others as inactive; / = no result shown. An excerpt weighted towards active compounds, which were near 27% of everything screened.

SMILES	CYP2C9 inhib	CYP2C19 inhib	CYP2C9 activ	CYP2C19 activ	Cav3 T inh
O=C1CCCC(O)=C1C1C2=C(CCCC2=O)Oc2ccccc21 (stereo unspecified)	19.8	9.2	0.8	0.9	-0.0909
C/C(N)=C(/C#N)C(=O)CN1CCCCC1	-18.2	-10.7	1.2	1.1	-0.372
COc1ccc(NC(=O)C2CCCN2C(=O)NCc2ccccc2)cc1OC (stereo unspecified)	/	/	/	/	-0.0647
CC(C)c1nnc(NC(=O)CC(=O)Nc2ccccc2C(=O)O)s1	8.6	15.0	0.9	0.8	1.1
Cc1nn(Cc2ccc(Cl)cc2)c2sc(C(=O)OCC(N)=O)cc12	75.7*	12.7	0.2	0.9	-0.0176
CCCCC[C@H](O)/C=C/[C@@H]1[C@@H](CCCCCCC(=O)O)[C@@H](O)C[C@H]1O	/	/	/	/	0.339
CCn1c(=NC(=O)c2ccc(S(=O)(=O)N3CCOCC3)cc2)sc2cccc(OC)c21	-8.3	11.5	1.1	0.9	-0.99
COC(=O)CSc1nnc(-c2ccc(NS(=O)(=O)c3ccccc3)cc2)o1	94.2*	47.4	0.1	0.5	1.08
Cc1ccc(C)c(N2CCN(C(=O)Cn3c(=O)[nH]c4ccsc4c3=O)CC2)c1	52.8*	34.8	0.5	0.7	-1.47
O=C(NCCNS(=O)(=O)c1cccc(C(F)(F)F)c1)c1cc(OCC(F)(F)F)ccc1OCC(F)(F)F	15.6	79.6*	0.8	0.2	-0.00594
O=C(NCc1ccccn1)C1CCN(S(=O)(=O)N2CCCC2)CC1	-0.9	-6.3	1	1.1	-0.861
Cc1c(NC(=O)c2cnn3c2NC(c2ccc(Br)cc2)CC3C(F)(F)F)c(=O)n(-c2ccccc2)n1C (stereo unspecified)	/	/	/	/	-7.77*
CCCCOc1ccccc1-c1cc(C(=O)O)[nH]n1	-0.3	-12.2	1	1.1	/
CC1=C(CC(=O)c2ccccc2)C(=O)c2ccccc2C1=O	67.5*	62.7*	0.3	0.4	/
Cc1nn(C(C)C(=O)N2CCc3ccccc32)c(C)c1[N+](=O)[O-] (stereo unspecified)	67.7*	55.4*	0.3	0.4	-2.54
O=C(NCCCn1ccnc1)C1c2ccccc2Oc2ccccc21	98.4*	99.8*	0	0	0.0153
COc1ccc(Cl)cc1C(=O)Nc1nnn(C)n1	-99.9	-6.6	2*	1.1	0.563
COc1ccccc1/C=N/Nc1nccnc1Cl	47.3	50.8*	0.5	0.5	-0.0112
Cc1ccc(-c2nc(CSCC(=O)N3CCOCC3)c(C)o2)cc1	20.2	19.5	0.8	0.8	0.231
Cn1c(=O)c2c(nc(CN3CCN(Cc4ccccc4)CC3)n2Cc2cccc(Cl)c2)n(C)c1=O	26.8	45.8	0.7	0.5	0.36
COC(=O)c1ccc(-c2ccco2)n1Cc1ccccc1Cl	63.2*	16.4	0.4	0.8	-0.0561
CCCCSc1nnc([C@H](CC(C)C)NC(=O)OC(C)(C)C)o1	55.7*	61.7*	0.4	0.4	-2.66
Cc1nnc(SCC(=O)NC2CCCCC2)n(N)c1=O	-4.0	-19.0	1	1.2	-0.433
COCCNC(=O)C(c1ccc(F)cc1)N(Cc1ccco1)C(=O)CCC(=O)Nc1nccs1 (stereo unspecified)	36.4	53.0*	0.6	0.5	/
Cc1ccc2nc(SCc3nnc(-c4cccs4)o3)[nH]c2c1	51.4*	43.3	0.5	0.6	-0.456
SMILES	CYP2C9 inhib	CYP2C19 inhib	CYP2C9 activ	CYP2C19 activ	Cav3 T inh
Cn1c(=O)n(Cc2ccc(F)cc2)c(=O)c2c1nc1n2CCCN1C1CCCCC1	2.1	11.5	1	0.9	-4.85*
COc1cccc(NC(=O)CSc2nnc(-c3cc(-c4ccccn4)nc4ccccc34)o2)c1	18.4	6.9	0.8	0.9	0.702
COc1cc(C(=O)OCC(=O)c2cc(C)n(C)c2C)cc(OC)c1OC	-148.1	58.5*	2.5*	0.4	1.68
Cc1nc(NS(=O)(=O)c2ccc(Br)cc2)c2c3c(sc2n1)CCC3	97.1*	76.5*	0	0.2	-4.61*
CN(Cc1cnn(C)c1)C(=O)c1sc2cccc(Cl)c2c1Cl	-3.9	-35.2	1	1.4	-1.33
CN(C)C/C(Cl)=C(\Cl)c1ccccc1	27.0	57.4*	0.7	0.4	-0.091
CCN1CCCc2cc(CN(CCN3CCOCC3)C(=O)Nc3ccc(C)c(C)c3)ccc21	47.8	56.7*	0.5	0.4	-0.964
COc1ccccc1NC(=O)c1ccc(S(=O)(=O)N2CCOCC2)cc1	-248.9	14.4	3.5*	0.9	0.0729
COc1ccc(C2(C(=O)NCCCN3CCOCC3)CCOCC2)cc1	-3.0	3.4	1	1	/
COc1ccc2c(CC#N)c[nH]c2c1	-9.8	19.5	1.1	0.8	-0.352
C=CCOC(=O)C(C#N)c1nc2ccccc2nc1N1CCC(C(=O)OCC)CC1 (stereo unspecified)	56.0*	26.1	0.4	0.7	-0.829
COc1ccc(S(=O)(=O)N2CCN(C(=O)c3cccc(Cl)c3)CC2)cc1	14.9	38.7	0.9	0.6	-0.182
CCOc1ccc(C(O)C(CN2CCOCC2)c2ccccc2)cc1 (stereo unspecified)	1.3	29.0	1	0.7	0.663
CCN1C(=O)c2cccc3c(S(=O)(=O)Nc4ccccc4OC)ccc1c23	98.8*	61.4*	0	0.4	/
O=C1CCCc2ccccc2N1Cc1ccc(Cl)cc1	68.5*	91.0*	0.3	0.1	-2.53
O=C(O)c1cc2n(n1)C(C(F)(F)F)CC(c1ccco1)N2 (stereo unspecified)	62.2*	5.0	0.4	0.9	0.396
C=CCNS(=O)(=O)c1ccc(OCC(=O)OCC)cc1	26.9	1.6	0.7	1	0.123
CCOn1c(=O)c(-c2ccc(OC)cc2)[n+]([O-])c2ccccc21	18.9	7.8	0.8	0.9	-0.316
CCOc1cc(N(CC)CC)ccc1/C=C(/C#N)c1nc2ccccc2[nH]1	76.6*	56.4*	0.2	0.4	/
O=C(CSc1ccc(Cl)cc1)NCC1CCCO1 (stereo unspecified)	21.8	37.3	0.8	0.6	0.224
CCNC(=O)C(=O)NCCc1ccc(Cl)cc1	8.9	58.6*	0.9	0.4	0.646
CCOC(=O)C1CCN(C(=O)CSC2=NCCS2)CC1	9.1	59.4*	0.9	0.4	-1.2
Nc1nc(NCc2ccccc2)nc(-c2ccccc2)n1	78.3*	80.1*	0.2	0.2	-1.93
CCOC(=O)c1cc2sccc2n1CC(=O)Nc1ccc(OC)cc1	12.0	33.9	0.9	0.7	-0.64
C#CCNC(=O)C1=C[C@@H](C2CCCCC2)[C@H](CCCO)[C@@H](OCC)O1	/	/	/	/	0.197
